Where “and” joins values, the source holds several entries; their conditions need not be identical. Equal values may be shown once. Results filed as inconclusive are left out. Unmarked numbers belong to inactive results. Calls of active or inactive are those of the source. Unless noted, the call rests on the fitted dose curve.
On the % scale 0 is the no-effect control and ±100 the full control effect.

In the first assay the target is Cytochrome P450 2C19 (Homo sapiens) (UniProt P33261). The assay is described as follows: qHTS Assay for Inhibitors and Substrates of Cytochrome P450 2C19 (AID 899; active means well fitted inhibition curve with a large enough effect; further: nearly all actives have a fitted effect of over 60% in size; further: potency means the concentration at half of the fitted maximal effect). The conditions noted are these: recombinant CYP2C19, luciferin-H EGE luminescence; series mostly up to 57.1 µM; activity, negative = inhibition: at the top concentration. An outline of the steps: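 Luminescence readout of luciferin formed from 10uM Luciferin-H EGE (KM level) by 5 nM CYP2C19 in 50mM KPO4. 60 min NADPH-driven reaction at 37C after 10 min compound preincubation; data scaled to 57uM ketoconazole inhibition.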
Cytochrome P450 2C19 (Homo sapiens), sequence (P33261 whole entry, looked up): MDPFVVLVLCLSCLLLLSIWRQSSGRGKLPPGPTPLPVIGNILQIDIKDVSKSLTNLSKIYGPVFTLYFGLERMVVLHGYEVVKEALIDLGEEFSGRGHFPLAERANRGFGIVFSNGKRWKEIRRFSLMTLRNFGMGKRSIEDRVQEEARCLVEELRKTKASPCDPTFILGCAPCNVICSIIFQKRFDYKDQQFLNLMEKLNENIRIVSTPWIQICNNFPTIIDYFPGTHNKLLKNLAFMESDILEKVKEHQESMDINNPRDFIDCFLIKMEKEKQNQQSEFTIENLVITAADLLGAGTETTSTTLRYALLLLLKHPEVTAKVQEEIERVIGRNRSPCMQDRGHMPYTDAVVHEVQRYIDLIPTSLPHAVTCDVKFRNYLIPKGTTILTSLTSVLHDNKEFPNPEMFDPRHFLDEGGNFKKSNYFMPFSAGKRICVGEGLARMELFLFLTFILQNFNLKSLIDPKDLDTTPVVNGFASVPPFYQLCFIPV
Take `CN[C@H]1[C@H]2[C@H]3CCN2C[C@@H]1O3`: the “activity, negative = inhibition” value is -3.34%. As to `COc1ccc2c(c1O)-c1c(OC)c(OC)cc3c1[C@@H](C2)N(C)CC3`, the “activity, negative = inhibition” value is -1.71%.

With `CN1CCc2cc3c(cc2[C@@H]1[C@H]1OC(=O)c2c1ccc1c2OCO1)OCO3`, the Potency is 100 nM (active) and 15.8 nM (active).

System in another assay: not listed separately
The assay is described as follows: Validation screen for inhibitors of Lassa infection (AID 463096). The note with it: Lassa virus infection, cell-based; series mostly up to 46.1 µM; activity change, negative = inhibition: at the top concentration.
In the case of `Nc1ncnc2c1ncn2[C@@H]1O[C@H](COP(=O)(O)OP(=O)(O)OP(=O)(O)OP(=O)(O)OC[C@@H]2O[C@H](n3cnc4c(N)ncnc43)[C@@H](O)[C@@H]2O)[C@H](O)[C@H]1O`, the “activity change, negative = inhibition” value was 22.1%.

With `C#C[C@]1(O)CC[C@H]2C3CCC4=Cc5oncc5CC4(C)C3CCC21C` (some centres undefined), the “activity change, negative = inhibition” value is -18%. Same read-out and setting: the result for `CCCCCCCCCCCCC/C=C/[C@@H](O)[C@@H](N)CO` reads 1.93%. The same measure, in the same setting: the result for `C[C@@H](Oc1ccc(Oc2cnc3ccc(Cl)cc3n2)cc1)C(=O)O` reads -16.5%. The same measure, in the same setting: the result for `CNC(=O)[C@H]1O[C@@H](n2cnc3c(NCc4ccc(N)cc4)ncnc32)[C@H](O)[C@H]1O` reads -16.8%. On to `Nc1ncnc2c1nc(Sc1ccc(Cl)cc1)n2[C@H]1O[C@@H]2COP(=O)(O)O[C@H]2[C@@H]1O`, for which the “activity change, negative = inhibition” value was -14.1%. The same measure, in the same setting: the result for `Nc1nc(Nc2ccccc2)nc2c1ncn2[C@@H]1O[C@H](CO)[C@H](O)[C@H]1O` reads 0.0139%. Still for that read-out and setting: with `CN=C(N)NCCCC(N)C(=O)O` (centres undefined) the figure was -11.1%; with `NC(=S)c1ccc[n+]([C@@H]2O[C@@H](COP(=O)([O-])OP(=O)(O)OC[C@H]3O[C@@H](n4cnc5c(N)ncnc54)[C@H](OP(=O)(O)O)[C@H]3O)C(O)C2O)c1` (some centres undefined), 7.85%; with `CCCC1O[C@@H]2C[C@H]3[C@@H]4CCC5=CC(=O)C=C[C@]5(C)C4[C@@H](O)C[C@]3(C)[C@]2(C(=O)CO)O1` (some centres undefined), -9.32%. Still for that read-out and setting: with `CNC(=O)[C@H]1O[C@@H](n2cnc3c(NCc4cccc(I)c4)ncnc32)[C@H](O)[C@H]1O` the figure was -12.9%.

Take `C[C@H]1c2cccc(O)c2C(O)=C2C(=O)[C@]3(O)C(O)=C(C(N)=O)C(=O)C(N(C)C)[C@@H]3[C@@H](O)C21` (some centres undefined): the “activity change, negative = inhibition” value was -4.39%. The same measure, in the same setting: with `COc1c2c(nc3ccccc13)OC(C(C)(O)CO)C2` (centres undefined) the figure was 25.5%; with `Nc1nc(SCc2ccc([N+](=O)[O-])cc2)c2ncn([C@@H]3O[C@H](CO)[C@H](O)[C@H]3O)c2n1`, 15.2%. The same measure, in the same setting: with `CN(C)C1C(=O)C(C(N)=O)=C(O)[C@@]2(O)C(=O)C3=C(O)c4c(O)ccc(Cl)c4[C@@H](O)C3C[C@@H]12` (some centres undefined) the figure was -8.59%. On to `Nc1nc(Cl)nc2c1ncn2[C@@H]1O[C@H](COP(=O)(O)OP(=O)(O)OP(=O)(O)O)[C@H](O)[C@H]1O`, for which the “activity change, negative = inhibition” value is -15.6%. Same read-out and setting: with `CN(C)CCCO[C@H]1C([C@H](O)CO)O[C@@H]2OC(C)(C)O[C@@H]21` (some centres undefined) the figure was 47.5%. Same read-out and setting: the result for `C/C=C1\C(=O)CC2C3CCC4=CC(=O)CC[C@]4(C)C3CC[C@]12C` (some centres undefined) reads -34.6%; that for `C[C@H]1CC2[C@@H]3CCC4=CC(=O)C=C[C@]4(C)[C@@]3(Cl)[C@@H](O)C[C@]2(C)[C@@]1(O)C(=O)CO` (some centres undefined), 12.8%. The same measure, in the same setting: with `Nc1nc(Cl)nc2c1ncn2[C@@H]1O[C@H](CO)[C@H](O)[C@H]1O` the figure was -10.4%; with `Cc1ccc(OCC(O)C(C)NC(C)C)c2c1CCC2` (centres undefined), -36.8%. `COc1ccc2c(c1OC)C(=O)OC2C1c2c(cc3c(c2OC)OCO3)CCN1C` (centres undefined): the “activity change, negative = inhibition” value was -21.4%. Take `CC[C@H](C)C(=O)O[C@H]1CCC=C2C=C[C@H](C)[C@H](CC[C@@H]3C[C@H](O)CC(=O)O3)C21` (some centres undefined): the “activity change, negative = inhibition” value was 7.17%. As for `Nc1ncnc2c1nc(Br)n2C1O[C@H]2COP(=O)(O)O[C@@H]2C1O` (some centres undefined), the “activity change, negative = inhibition” value is -12.4%. On the same count and under the same terms, the result for `O=C(O)CC[C@H](NC(=O)c1ccccc1C(=O)O)C(=O)O` reads 3.14%; that for `NC(CCC(=O)NCS(=O)(=O)O)C(=O)O` (centres undefined), 12.1%; that for `OC[C@H]1O[C@@H](n2cnc3c(N[C@H]4CC5CCC4C5)ncnc32)[C@H](O)[C@@H]1O` (some centres undefined), 8.36%.

For the molecule `CCCCCCCCCCCCCCC/C=C/[C@@H](O)[C@H](NC(=O)CCCCCCCCCCCCC)OC` (tested in a mixture with another compound), the “activity change, negative = inhibition” value was 7.83%. With `Cc1cn([C@H]2C[C@@H](N=[N+]=[N-])[C@@H](CO)O2)c(=O)[nH]c1=O`, the “activity change, negative = inhibition” value was 10.9%. Regarding `CC(=O)[C@@]1(O)CC[C@H]2C3CCC4=CC(=O)CC[C@]4(C)C3CC[C@@]21C` (some centres undefined), the “activity change, negative = inhibition” value was -7.86%.

For the molecule `O=[N+]([O-])c1ccc(CSc2ncnc3c2ncn3[C@@H]2O[C@H](CO)[C@H](O)[C@H]2O)cc1`, the “activity change, negative = inhibition” value was 6.67%.

Take `Nc1ncnc2c1ncn2[C@@H]1O[C@H](CO)[C@H](O)[C@H]1O`: the “activity change, negative = inhibition” value is -19.7%. On the same count and under the same terms, the result for `COc1cc2c(cc1OC)C(c1ccccc1)CN(C)CC2` (centres undefined) reads 7.81%; that for `CNC(=O)[C@H]1O[C@@H](n2cnc3c(N)ncnc32)[C@H](O)[C@H]1O`, -14%; that for `CN1C2CC(OC(=O)C(CO)c3ccccc3)CC1C1OC12` (centres undefined), 17%. Still for that read-out and setting: with `CN1C(=O)CCC1c1cccnc1` (centres undefined) the figure was 1.28%.

The record behind these values is PubChem BioAssay (NCATS).
